Among the data in ChEMBL document CHEMBL3988442, “University of Dundee, Small-Polar-MMV Screening Library” (2021) are Percent Effect values, retold here.

In this assay the target is T1, Arginase-2, mitochondrial (Homo sapiens) (UniProt P78540).
T1 sequence (whole entry): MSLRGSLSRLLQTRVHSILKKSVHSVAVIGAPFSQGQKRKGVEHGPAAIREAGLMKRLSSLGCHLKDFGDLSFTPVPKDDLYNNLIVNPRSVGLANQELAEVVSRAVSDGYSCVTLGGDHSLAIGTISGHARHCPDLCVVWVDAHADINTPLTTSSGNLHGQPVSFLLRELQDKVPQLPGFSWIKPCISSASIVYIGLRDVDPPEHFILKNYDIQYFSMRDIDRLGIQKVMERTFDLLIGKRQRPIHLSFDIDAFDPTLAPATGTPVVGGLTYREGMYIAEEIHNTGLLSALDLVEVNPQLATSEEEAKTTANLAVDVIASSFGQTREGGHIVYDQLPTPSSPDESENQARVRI
Description: in vitro enzyme assay to detect the production of urea directly proportional to the activity of Arginase II. Format: functional. The note with it: 30 µM. Further details: scale not given: in the data most compounds retested in dose-response had high values.
With `CC(C)(C)n1cc(NC(=O)C2CN(Cc3ccccc3)CCO2)cn1` (stereo not given), the Percent Effect was 0.54%.

Turning to `CCC(C(=O)NCc1cccnc1)N(c1cccc(C)c1)S(C)(=O)=O` (stereo not given), the Percent Effect is -0.54%.

In the case of `Cc1nc(NCC2CC2)nc2c1COCC21CCN(C(=O)NC(C)C)C1` (stereo not given), the Percent Effect is 7.03%.

In the case of `Cc1nn(C)c2c(=O)n(C(C)C)c(NCCc3ccccc3)nc12`, the Percent Effect was determined as 8.11%.

As for `Cc1ccc(-c2nc(CN3CC(n4nc(C)cc4C)C3)no2)cc1`, the Percent Effect stood at 3.78%.

With `O=C(Cn1ccc2c(Cl)cccc21)N1CCCC1`, the Percent Effect came out at 8.11%.

As for `Cc1noc(C)c1CN1CCC[C@]2(C[C@@H](Oc3ccccn3)CO2)C1`, the Percent Effect was -26.5%.

For `CN(C)c1ncccc1CN1CCOC(C(=O)Nc2ccccc2)C1` (stereo not given), the Percent Effect came to 1.62%.

As to `O=C(c1coc(CN2CCN(c3ccccc3F)CC2)n1)N1CCCC1`, the Percent Effect was found to be 3.78%.

As to `COc1ccc2c(c1)OCC(CNC(=O)c1cnc(O)cn1)C2` (stereo not given), the Percent Effect amounted to 10.3%.

As to `CCS(=O)(=O)CC(=O)N1CCCC1c1noc(C2CC2)n1` (stereo not given), the Percent Effect was 2.7%.

For `CN(CC(=O)N1CCCC1c1noc(C2CC2)n1)C1CC1` (stereo not given), the Percent Effect came to 5.95%.

For the compound `c1ccc(O[C@H]2CO[C@@]3(CCN(Cc4ccc5c(c4)OCO5)C3)C2)nc1`, the Percent Effect stood at 7.03%.

`CNC(=O)CCNC(=O)c1cc(Br)c2c(c1)OCCO2`: the Percent Effect was -10.3%.

Take `O=C(NCCO)c1coc(CN2CCN(c3ccccc3F)CC2)n1`: the Percent Effect was -8.11%.

With `CN1CCN(C(=O)Cn2ccc3c(Cl)cccc32)CC1`, the Percent Effect is 4.87%.

With `Cc1nsc(N2CCCN(C(=O)NCc3cc(C)on3)CC2)n1`, the Percent Effect was 8.11%.

In the case of `COCCC(=O)NCC1COc2cc(OC)ccc2C1` (stereo not given), the Percent Effect worked out at 5.95%.

On to `CCN1CCC(NC(=O)c2ccc(F)cc2I)CC1`, for which the Percent Effect was -1.62%.

In the case of `COc1ccc2c(c1)OCC(CNC(=O)c1cnc(NC(C)C)nc1)C2` (stereo not given), the Percent Effect came to 2.7%.

Regarding `O=C(c1coc(CN2CCN(c3ccccc3F)CC2)n1)N1CC=CC1`, the Percent Effect is 5.95%.

On to `COc1ccccc1Oc1ncccc1CNC(=O)[C@H](C)O`, for which the Percent Effect amounted to 4.87%.

In the case of `COc1ccc(C(=O)N2C[C@@H](C(=O)O)[C@H](c3ccccc3)C2)c(C)c1`, the Percent Effect was -7.03%.

Take `CC1=Nc2c(c(=O)[nH]n2C2CCOCC2)C(c2cccc(O)c2)S1` (stereo not given): the Percent Effect was determined as 2.7%.

As to `Cc1ccc([C@@H]2CN(S(=O)(=O)Cc3ccccc3)C[C@H]2N(C)C)cc1`, the Percent Effect was 1.62%.

As to `Cn1cc(CN2C[C@@H]3COC[C@]3(C(=O)NCc3cccs3)C2)cn1`, the Percent Effect came out at 4.87%.

In the case of `COc1ccc2c(c1)OCC(CNC(=O)c1ccc3[nH]nnc3c1)C2` (stereo not given), the Percent Effect turned out to be 8.11%.

Take `Nc1ccc(C(=O)N2CCCC(c3nccn3Cc3cscn3)C2)cn1` (stereo not given): the Percent Effect was 5.95%.

`COc1ccc(OCC(O)CN2CCN(c3nccs3)CC2)cc1` (stereo not given): the Percent Effect was -8.11%.

With `Cc1nc(N2CCN(C(=O)NCc3cscn3)CC2)sc1C`, the Percent Effect turned out to be 5.95%.

Turning to `c1ccc(OC2COC3(CCN(CC4CC4)CC3)C2)nc1` (stereo not given), the Percent Effect is -16.8%.

`COc1ccc2c(c1)OCC(CNC(=O)NC(C)(C)C)C2` (stereo not given): the Percent Effect was 5.95%.

For `CCC(C(=O)NCc1ccncc1)N(c1cccc(Cl)c1)S(C)(=O)=O` (stereo not given), the Percent Effect was -13.5%.

Turning to `Cc1nc(NCC2CC2)nc2c1COCC21CCN(C(=O)C(C)(C)C)C1` (stereo not given), the Percent Effect came to 8.11%.

For `CN(C)c1ncccc1NC(=O)C1CN(Cc2ccccc2)CCO1` (stereo not given), the Percent Effect is -8.11%.

For the compound `COCCCC1CCCN(C(=O)CCc2csc(N)n2)C1` (stereo not given), the Percent Effect worked out at 3.78%.

As to `CCCn1c(NCCc2ccccc2)nc2c(C)nn(C)c2c1=O`, the Percent Effect amounted to 1.62%.

Consider `O=C(NC1CC1)[C@@H]1CCO[C@@H]2CCN(CCc3ccccc3)C[C@@H]21`, for which the Percent Effect was found to be 10.3%.

With `Cc1cc(F)c(C(C(=O)O)N2CCN(Cc3ccccn3)CC2)cc1Cl` (stereo not given), the Percent Effect stood at 5.95%.

`Cc1ccc(CCNC(=O)N2CCC(Cc3cnn(C)c3)C2)cn1` (stereo not given): the Percent Effect is 7.03%.
